# Test system: WNK4
# Settings: concentration: 1 μM, replicates: in singlicate; n = 1
# 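Further: KINOMEscan kinase panel screen.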
row,SMILES,%Inh
1,COc1cccc(NC(=O)NC2CCN(c3ccnc(Nc4cc(OC)c(OC)c(OC)c4)n3)C2)c1 (centres unmarked) [GSK1379763],11%
2,COC(=O)Nc1nc2ccc(Oc3ccc(NC(=O)Nc4cc(C(F)(F)F)ccc4F)cc3)cc2n1C.Cl [GW692089],28%
3,COc1cccc(C2=C(Nc3ccc(Cl)c(C(=O)O)c3)C(=O)NC2=O)c1 [SB-390769],43%
4,COc1cc(Nc2nccc(-c3c(-c4cccc(NC(=O)c5c(F)cccc5F)c4)nn4ccccc34)n2)cc(OC)c1OC [GSK323521],19%
5,Cn1cc(-c2[nH]c3cc(NC(=O)[C@H](N)C4CCCCC4)cc4c3c2C=NNC4=O)cn1,0%
6,Nc1ncc(-c2cccnc2)c2scc(-c3ccc4c(c3)CCN4C(=O)Cc3ccccc3)c12 [GSK683281],0%
7,CCCCc1nn2ncccc2c1-c1ccnc(Nc2ccc(N3CCN(C)CC3)cc2)n1 [GW684941],56%
8,O=C(Nc1n[nH]c2cc(-c3ccoc3)ccc12)C1CC1 [SB-738481],7%
9,Cl.c1ccc(-c2ccc3c(Nc4ccc5[nH]ncc5c4)ccnc3c2)nc1 [GW440137],28%
10,Cn1cc(-c2ccc3c(c2)CCN3C(=O)Cc2cccc(Cl)c2)c2c(N)ncnc21 [GSK2606590],5%
11,COc1cccc(-c2ccc3c(NC(=O)C4CC4)n[nH]c3n2)c1 [SB-710903],87%
12,Nc1ncc(-c2ccc3nccc(-c4ccncc4)c3c2)cc1S(=O)(=O)N1CCOCC1 [GSK1627798],9%
13,COc1cc(Nc2nccc(N3CCC(NC(=O)Nc4cccc(C(C)=O)c4)C3)n2)cc(OC)c1OC (centres unmarked) [GSK1379753],41%
14,COCCOCCOc1cc2ncc3c4ccc(C#N)cc4[nH]c3c2cc1OC,0%
15,COc1ccc(Nc2nccc(NCCNC(=O)c3cc4ccccc4s3)n2)cc1 [GSK1379896],29%
16,COC(=O)Nc1nc2cc(Oc3ccc(NC(=O)Nc4cc(C(F)(F)F)ccc4F)cn3)ccc2[nH]1.Cl.Cl [GW681170],39%
17,O=C(Nc1n[nH]c2nc(-c3ccc(O)cc3)ccc12)C1CC1 [SB-710363],70%

# Source: article PMC5540273 (PLoS ONE, 2017)
